Test results: PubChem BioAssay
Activity calls are given as the source filed them. Unless noted, no rule for the calls is given here.

Key:
[1] = system: XIP peptide (Xip251-270) binding; test: small-molecule binders of XIP peptide, primary screen, biochemical, small-molecule microarray, fluorescence 635/667 nm, 0.1 µg/mL protein (AID 1182); conditions: fluorescent protein binding, 635 nm, higher = more signal, called active from +8 up or from −8 down
[2] = system: XIP peptide (Xip251-270); test: small-molecule binders of XIP peptide, primary screen, biochemical, small-molecule microarray, fluorescence 635/667 nm, 0.5 µg/mL protein (AID 1183); conditions: small-molecule microarray binding, fluorescence 635 nm; higher = more signal
[3] = Plasmodium falciparum growth inhibition, primary screen, strain 3D7, DAPI fluorescence, 100 nL (AID 1184);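 also: parasites grown inside human red blood cells in medium with human serum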; conditions: P. falciparum 3D7 growth, 3 d, higher = more signal
[4] = biological target: Homeobox protein Hox-A13 (Mus musculus) (UniProt Q62424); test: inhibitors of HoxA13-DNA binding, primary screen, biochemical, fluorescence polarization, labeled oligonucleotide (AID 1185); conditions: 15 min, higher = more signal, called active from +8 up or from −8 down
[5] = inhibitors of hydroxyurea-induced Chk1 phosphorylation, primary screen, imaging, HeLa, phospho-Chk1 antibody, percent positive cells (AID 1186); conditions: hydroxyurea-induced phospho-Chk1 immunofluorescence imaging, higher = more signal
[6] = inhibitors of hydroxyurea-induced Chk1 phosphorylation, primary screen, imaging, HeLa, phospho-Chk1 nuclear intensity (AID 1187); conditions: hydroxyurea-induced phospho-Chk1 immunofluorescence imaging, higher = more signal

Sequence of Homeobox protein Hox-A13 (Mus musculus) (Q62424 whole entry, looked up): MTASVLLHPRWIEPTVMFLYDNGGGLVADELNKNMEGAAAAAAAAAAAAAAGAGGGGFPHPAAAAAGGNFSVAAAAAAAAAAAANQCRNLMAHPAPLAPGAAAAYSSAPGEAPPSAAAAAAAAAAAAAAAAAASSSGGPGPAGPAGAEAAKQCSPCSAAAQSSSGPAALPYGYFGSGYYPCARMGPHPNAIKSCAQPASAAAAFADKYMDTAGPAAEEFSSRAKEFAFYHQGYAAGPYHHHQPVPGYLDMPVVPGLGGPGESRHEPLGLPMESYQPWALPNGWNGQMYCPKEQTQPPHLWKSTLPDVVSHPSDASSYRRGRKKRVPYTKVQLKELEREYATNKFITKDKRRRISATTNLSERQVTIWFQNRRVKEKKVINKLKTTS

| Structure (SMILES) | composite z-score [1] | composite z-score [2] | z-score [3] | z-score [4] | z-score [5] | z-score [6] |
| --- | --- | --- | --- | --- | --- | --- |
| C[C@]12C(=O)N(CCO)[C@@H]3C(=O)N(c4ccc(Cl)cc4)CC=CC31O[C@@H]1/C=C\CCCOC(=O)C12 (some centres not stated) | -0.0502 (inactive) | 0.913 | -1.39 | -3.46 (inactive) | 0.245 (inactive) | 0.129 (inactive) |
| CCCCN1CC=CC23O[C@@H]4C=CCCOC(=O)C4[C@H]2C(=O)N(CCO)[C@@H]3C1=O (some centres not stated) | 0.61 (inactive) | 0.485 | 0.211 | -4.53 (inactive) | -0.307 (inactive) | -0.815 (inactive) |
| COc1c(C)cc(-c2cc3c(c(CCc4ccccc4)n2)[Si](C(C)C)(C(C)C)O[C@H]3c2ccccc2)cc1C | -0.0596 (inactive) | 0.0209 | -2.29 | 1.6 (inactive) | -0.0936 (inactive) | 0.0911 (inactive) |
| O=C1NC(=O)C2C1C=CC(C(O)C1CCCCC1)N2Nc1ccccn1 (configuration not stated) | -0.275 (inactive) | 0.27 | 0.582 | -2.17 (inactive) | 1.04 (inactive) | 1.39 (inactive) |
| COc1ccc(-c2cc3c(c(CCc4ccccc4)n2)[Si](C(C)C)(C(C)C)O[C@H]3c2ccccc2)cn1 | -0.269 (inactive) | -0.179 | -1.41 | -1.35 (inactive) | -0.0745 (inactive) | -0.194 (inactive) |
| COC(=O)C1=CC(CCCO)=CC(c2ccc(CN3CCCC3)cc2)N(C)C=C1C(=O)OC (configuration not stated) | 0.736 (inactive) | 0.873 | 0.34 | -6.09 (inactive) | -0.118 (inactive) | -0.428 (inactive) |
| O=C1C2C=CC(C(O)C3CC=CCC3)N(Nc3ccc([N+](=O)[O-])cc3)C2C(=O)N1c1ccccc1 (configuration not stated) | 0.524 (inactive) | 0.545 | -0.627 | -3.86 (inactive) | 0.691 (inactive) | -0.101 (inactive) |
| CN1C(=O)C2C=CC(C(O)c3ccc([N+](=O)[O-])cc3)N(Nc3ccccc3)C2C1=O (configuration not stated) | 0.924 (inactive) | 0.818 | -0.219 | -4.24 (inactive) | 0.533 (inactive) | 0.397 (inactive) |
| COC(=O)[C@@]1(Cc2ccc(F)cc2)[C@H]2c3cc(C(=O)N4CCCC4)n(Cc4ccc(C(F)(F)F)nc4)c3C[C@H]2CN1C(=O)c1ccccc1 | 0.216 (inactive) | 0.602 | -0.532 | -3.29 (inactive) | 0.278 (inactive) | 0.554 (inactive) |
| COc1ccc(C#Cc2ccc3c(c2)[C@]2(C(=O)N3)[C@H](c3ccccc3OCCO)N3[C@H](c4ccccc4)[C@H](c4ccccc4)OC(=O)[C@H]3[C@@H]2C(=O)NC[C@H](O)c2ccccc2)cc1 | 0.134 (inactive) | 0.709 | -2.01 | -1.77 (inactive) | -0.11 (inactive) | 0.108 (inactive) |
| CCCN1C(=O)[C@@]2(c3ccc([N+](=O)[O-])cc3)CC(=O)N(C3CCCCC3)[C@@H]2c2ccc(CO)cc21 | -0.403 (inactive) | 0.107 | 0.069 | -1.26 (inactive) | 0.257 (inactive) | 0.105 (inactive) |
| COc1ccc([Si](C)(C)[C@H]2[C@H](CC(=O)N(CCO)Cc3ccccc3)O[C@@]3(C(=O)N(Cc4ccc(N5C(=O)c6cccc7cccc5c67)cc4)c4ccccc43)[C@@H]2C)cc1 | 1.74 (inactive) | 0.587 | -2.11 | -1.38 (inactive) | -0.664 (inactive) | -0.393 (inactive) |
| CS(=O)(=O)CCOC(=O)C1=CC(CCCO)=CC(C2CC2)N(Cc2sc3ccccc3c2Cl)C=C1C(=O)OCCS(C)(=O)=O (configuration not stated) | 1.05 (inactive) | 0.257 | -3.02 | -4.7 (inactive) | -0.207 (inactive) | -0.0474 (inactive) |
| CC(=O)NCCCC[C@@H]1NC(=O)[C@H]2C[C@@H](C(=O)O)[C@@H](c3cccc(OCCO)c3)N2C1=O | 1.31 (inactive) | 0.806 | -0.48 | -2.31 (inactive) | 0.165 (inactive) | -0.347 (inactive) |
| CN(C)CCCCCCNC(=O)[C@@H]1C[C@@H]2C(=O)N[C@@H](CCCC[N+](C)(C)C)C(=O)N2[C@@H]1c1cccc(OCCO)c1 | 0.877 (inactive) | -0.0938 | -0.143 | -1.8 (inactive) | 0.559 (inactive) | 0.952 (inactive) |
| COCCCNC(=O)[C@@]1(Cc2ccccc2I)c2ccccc2C(=O)N(Cc2ccccc2C(F)(F)F)[C@H]1c1ccc(CO)cc1 | 0.739 (inactive) | 0.854 | -0.821 | -4.3 (inactive) | 0.0894 (inactive) | -0.0472 (inactive) |
| COc1c(C)cc(-c2nc(-c3ccccc3)c3c(c2C)CO[Si]3(C(C)C)C(C)C)cc1C | 0.412 (inactive) | -0.487 | -2.79 | -0.848 (inactive) | 0.157 (inactive) | 0.0254 (inactive) |
